Source: PubChem BioAssay (several laboratories)
The list is not random: actives were taken first. Their share in the collection is about 22%.
Measles CPE: protection of cells from measles virus. Measles virus-infected cells, CPE protection, absorbance. protection (pct of control), % at 4 µM. 140,000 tested, 1.5% active. AID 841; in the data active = protection mostly above about 24%, no sharp cut-off; inactive = mostly below about 26%
CYP2C9 inhib: inhibitors of human CYP2C9; P11712; CYP2C9 Supersomes, luciferin-H conversion, luminescence; inhibition, % at 5 µM; 96,000 tested, 20% active;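 active = blocking of liver enzyme CYP2C9 beyond about 50% at 5 µM, limit read from the data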
Target sequence (P11712 whole entry, looked up): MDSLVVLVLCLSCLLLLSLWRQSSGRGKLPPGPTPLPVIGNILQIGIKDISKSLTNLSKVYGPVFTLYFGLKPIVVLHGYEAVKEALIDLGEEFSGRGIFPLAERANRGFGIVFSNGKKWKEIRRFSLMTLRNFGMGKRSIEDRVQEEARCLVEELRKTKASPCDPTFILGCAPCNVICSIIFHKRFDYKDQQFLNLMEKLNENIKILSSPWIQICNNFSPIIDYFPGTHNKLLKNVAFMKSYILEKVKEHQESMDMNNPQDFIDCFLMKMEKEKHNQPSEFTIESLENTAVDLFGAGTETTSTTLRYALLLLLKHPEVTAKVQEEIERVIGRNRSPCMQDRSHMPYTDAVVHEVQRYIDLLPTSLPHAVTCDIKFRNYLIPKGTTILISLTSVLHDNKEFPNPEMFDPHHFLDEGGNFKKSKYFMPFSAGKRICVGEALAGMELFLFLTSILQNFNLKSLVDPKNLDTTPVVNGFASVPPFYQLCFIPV
CYP2C19 inh: human CYP2C19 inhibition | P33261 | 96,000 tested, 21% active | inhibition, % at 5 µM | CYP2C19 Supersomes, luciferin-H EGE luminescence, 30 min | AID 778;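 active = CYP2C19 inhibition above a set limit at 5 µM in the primary screen, cut at about 50% in these data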;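 note: plate controls were negative control wells for no effect and 2.5 mM tranylcypromine positive control for full effect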
CYP2C19 act: cytochrome P450 2C19 (human) activation; P33261; 96,000 tested, under 10 active; activation factor at 5 µM; recombinant CYP2C19, luciferin-H EGE luminescence; active compounds read high; 0 = fully inhibited enzyme, 1 = untreated enzyme;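 active = activation factor of at least 2 at 5 µM in the primary screen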;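 note: 0 = wells with 2.5 mM tranylcypromine and 1 = vehicle-only wells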
CYP2C9 act: activators of human CYP2C9; recombinant CYP2C9, luciferin-H conversion, luminescence; active compounds read high; factor 1 = untreated enzyme, 0 = blocked; activation factor at 5 µM; 96,000 tested, 1.4% active; AID 1024;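 active = activation factor of 2 or more for CYP2C9 at a 5 µM dose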;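 note: 0 = sulfaphenazole-blocked wells and 1 = vehicle-only wells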
Numbers without * were called inactive; x = no result given.

SMILES | Measles CPE | CYP2C9 inhib | CYP2C19 inh | CYP2C19 act | CYP2C9 act
CCC(=O)n1nc(-c2ccc(Cl)cc2)nc1NCc1ccccc1 | 8 | 50* | 8 | 0.9 | 0.5
CCOC(=O)C(C(=O)Nc1cccc(C)n1)C1CCCCC1 (configuration not stated) | 23 | 82* | 80* | 0.2 | 0.2
c1ccc(COc2ccc(Oc3nc(N4CCCCC4)nc(N4CCOCC4)n3)nn2)cc1 | 17 | 59* | 88* | 0.1 | 0.4
CC(C)(O)C#Cc1ccc(C(=O)NCc2cccs2)s1 | 5 | 6 | -8 | 1.1 | 0.9
COc1cc(OC)cc(C(=O)Nc2ccc(-n3cnnn3)c(C)c2)c1 | 3 | 92* | 83* | 0.2 | 0.1
COc1cccc(C(=O)OCn2nnc3ccccc3c2=O)c1 | 7 | 12 | 81* | 0.2 | 0.9
Cc1cccc(NC(=S)NNC(=O)Cc2ccccc2)c1 | 3 | x | x | x | x
CC(C(=O)NCc1ccco1)n1cc(C(=O)c2ccco2)c2ccccc21 (configuration not stated) | 9 | 30 | 20 | 0.8 | 0.7
COc1ccc(-c2ccnc3nc(N4CCOCC4)nn23)cc1 | 7 | 31 | 17 | 0.8 | 0.7
C=CCSC1=C(C#N)C(c2ccccc2Cl)C(C(=O)c2cccs2)C(O)(C(F)(F)F)N1 (configuration not stated) | 3 | x | x | x | x
Cc1nn(-c2ccc(F)cc2)c(Cl)c1/C=C(\CCC(=O)O)c1nc2ccccc2s1 | 32* | 17 | 6 | 0.9 | 0.8
COC(=O)c1ccccc1OCCCN(C)C | 19 | x | x | x | x
CC(=O)C1=C(O)C(=O)N(Cc2cccnc2)C1c1ccc(Cl)cc1Cl (configuration not stated) | 17 | x | x | x | x
O=C1C2C(c3ccccc3)C=CC(c3ccccc3)C2C(=O)N1CCCO (configuration not stated) | 9 | 82* | 82* | 0.2 | 0.2
Cc1ccc(S(=O)(=O)n2c3ccc(F)cc3c3nc(C)sc32)cc1 | 7 | x | x | x | x
OCCNc1ccc(Cl)cc1 | 23 | 7 | 19 | 0.8 | 0.9
Cc1ccc2nc(SC(C(=O)c3ccccc3)c3ccccc3)nc(C)c2c1 (configuration not stated) | 10 | x | x | x | x
COc1ccc(Cn2c(C3CC3)nc3ccc(NC(=O)c4ccco4)cc3c2=O)cc1 | 36* | 55* | 54* | 0.5 | 0.5
O=C(CSc1nnc(-c2ccccn2)n1Cc1ccco1)c1ccccc1 | 10 | 51* | -1 | 1 | 0.5
CCOCC(=O)Nc1nc2ccccc2s1 | 15 | x | x | x | x
COc1ccc(N(CC(=O)Nc2ccc(C)cn2)S(=O)(=O)c2c(C)nn(C)c2C)cc1 | 10 | 84* | 86* | 0.1 | 0.2
O=C(CN1C(=O)c2ccccc2S1(=O)=O)Nc1cccnc1 | 24 | x | x | x | x
Cc1cc(C)cc(NC(=O)N2CCCC2C(=O)Nc2ccc(-n3cnnn3)cc2)c1 (configuration not stated) | 9 | 4 | 83* | 0.2 | 1
COC(=O)CN1C(=O)COc2ccc(Cl)cc21 | 8 | x | x | x | x
CC(C(=O)N1CCOCC1)N1C(=O)c2ccccc2C1=O (configuration not stated) | 7 | -9 | -22 | 1.2 | 1.1
SMILES | Measles CPE | CYP2C9 inhib | CYP2C19 inh | CYP2C19 act | CYP2C9 act
Cc1nc(C(=O)Nc2ccc(Cl)cc2Cl)nn1-c1cc(OC(C)C)c(Cl)cc1Cl | 16 | 58* | 4 | 1 | 0.4
CN(CC(=O)N1CCc2ccccc21)S(=O)(=O)c1ccc(Br)s1 | 19 | -23 | 94* | 0.1 | 1.2
CCCN(CCC)S(=O)(=O)c1ccc(NS(C)(=O)=O)cc1 | 12 | 7 | -12 | 1.1 | 0.9
Cc1nc(N2CCN(Cc3ccccc3)CC2)nc2c1C(=O)CCC2 | 7 | 33 | 55* | 0.5 | 0.7
CN=c1scc(C)n1/N=C/c1ccc(O)c(O)c1O | 6 | 2 | 14 | 0.9 | 1
CCOCCCNC(=O)C(c1ccc(C)cc1)N(Cc1ccc2c(c1)OCO2)C(=O)CNC(C)=O (configuration not stated) | 6 | x | x | x | x
COc1ccc(CN(C(=O)c2oc3ccccc3c2C)C2CCS(=O)(=O)C2)cc1OC (configuration not stated) | 14 | 96* | 75* | 0.2 | 0
O=C(NCCCc1ccccc1)c1cccs1 | 6 | 47 | 49 | 0.5 | 0.5
CCOCCN1CCN(c2c3c(nc4cc(-c5ccc(F)cc5)nn24)CCC3)CC1 | 7 | 50* | 14 | 0.9 | 0.5
CS(=O)(=O)N(CC(=O)Nc1ccccc1C(=O)NCCc1ccccc1)c1ccc2c(c1)OCCO2 | 2 | 94* | 87* | 0.1 | 0.1
Cc1cc(Cl)ccc1OC(C)C(=O)Nc1ccccc1N1CCOCC1 (configuration not stated) | 10 | 97* | 90* | 0.1 | 0
Cc1onc(-c2c(F)cccc2Cl)c1C(=O)OCC(=O)Nc1c(C)n(C)n(-c2ccccc2)c1=O | 5 | 34 | 7 | 0.9 | 0.7
COc1ccc(CCNC(=O)C23CN(Cc4ccccc4)CC2C(c2cccc([N+](=O)[O-])c2)=NO3)cc1 (configuration not stated) | 10 | 26 | 31 | 0.7 | 0.7
NC(=O)c1cc(-c2ccccc2)sc1NC(=O)Cc1ccc(S(=O)(=O)N2CCOCC2)s1 | 6 | 52* | 14 | 0.9 | 0.5
Cc1ccc(S(=O)(=O)N2CCCC2)cc1S(=O)(=O)N1CCCC1 | 16 | -16 | 52* | 0.5 | 1.2
C=CCNc1oc(-c2cccs2)nc1C#N | 4 | -46 | 72* | 0.3 | 1.5
COc1cccc(/C=N/n2cnc3ccccc32)c1OC | 34 | 46 | 83* | 0.2 | 0.5
C#CCOc1ccc2c(C)cc(=O)oc2c1 | 25 | 2 | 64* | 0.4 | 1
CC(C)CC(OC(=O)c1cccs1)C(=O)NCc1ccco1 (configuration not stated) | 15 | 40 | 44 | 0.6 | 0.6
FC(F)(F)c1ccc(Oc2ccc3ccccc3c2Br)nc1 | 14 | x | x | x | x
COc1ccc(CNC(=O)c2cccs2)cc1 | 27 | 44 | 94* | 0.1 | 0.6
COC(=O)c1sccc1NC(=O)CN1CCN(c2ccc(F)cc2)CC1 | 10 | 54* | 39 | 0.6 | 0.5
CC(C)(C)NS(=O)(=O)c1ccc2nc(NC(=O)Cc3cccs3)sc2c1 | 27 | 88* | 50* | 0.5 | 0.1
